# Assays:
# Test in all cases: pooled miR-30 sensor sort-seq; sequence = guide strand
# Conditions in all cases: shRNA
# [1] = molecular target: GPR64
# [2] = molecular target: GPRC5B
# [3] = molecular target: GPRC5C
# [4] = molecular target: GPS1
# [5] = molecular target: GPR89B
# [6] = molecular target: GRK1
# [7] = molecular target: GRIK2
# [8] = molecular target: GRIPAP1
# [9] = molecular target: GRIA1
# [10] = molecular target: GRHL3
# [11] = molecular target: HBQ1
# [12] = molecular target: HDHD2
# [13] = molecular target: HHATL
# [14] = molecular target: HIST1H4A
# [15] = molecular target: HIST2H3A
# [16] = molecular target: HMOX1
# [17] = molecular target: HLA-DRA
# [18] = molecular target: HMGB2
# [19] = molecular target: HMGN1
# [20] = molecular target: HS6ST1
# [21] = molecular target: IKBKAP
# [22] = molecular target: IL7
# [23] = molecular target: IPO9
# [24] = molecular target: IPO11
# [25] = molecular target: IP6K3
# [26] = molecular target: INVS
# [27] = molecular target: INPP5F
# Also: reference of the scale not given here.
sequence,measurement,setting,value
TTGGTTTACAGTCTGCTTCTTT,sensor-assay potency score (higher = more potent),[1],0.449
TACACGTTGCTTCTAAACGGAG,sensor-assay potency score (higher = more potent),[2],-1.35
TAGTGTTGACATTCGCAGGGGC,sensor-assay potency score (higher = more potent),[1],0.711
TAGTACAGGGGGTTGAGGCCTT,sensor-assay potency score (higher = more potent),[3],0.25
TACATGTAGCAACAATAGCAGT,sensor-assay potency score (higher = more potent),[1],-1.27
TTGGTGTCCTGCACAAAGGGGA,sensor-assay potency score (higher = more potent),[3],-0.48
TTGAACTTGCCGCACAGAGTGA,sensor-assay potency score (higher = more potent),[2],-0.846
TGAGGTTGCAGGAATCTCCAGA,sensor-assay potency score (higher = more potent),[3],0.399
TAAAGTAACATCATTGAGGCTT,sensor-assay potency score (higher = more potent),[1],0.0974
TTGTTCTCCATATAGGCCCGCG,sensor-assay potency score (higher = more potent),[2],-1.02
ATGGTGAGCACAAACGTGGTGA,sensor-assay potency score (higher = more potent),[3],-0.43
TTGCGCTGCAGCTCCTGCCGGT,sensor-assay potency score (higher = more potent),[4],-0.804
TTCGGACGGAACTTTGTGCATC,sensor-assay potency score (higher = more potent),[3],-0.913
TTGGGAAATCCTGCTGTTCGGA,sensor-assay potency score (higher = more potent),[2],-0.702
AAGAGGTACATGGTCATCCAGG,sensor-assay potency score (higher = more potent),[2],-1.02
TACCATAGACATCTCTTGCCCC,sensor-assay potency score (higher = more potent),[5],0.0271
TTGTCGCAGGTCTCATCTCTGA,sensor-assay potency score (higher = more potent),[6],-1.13
TCGAACATAGGTAATAGCCAGT,sensor-assay potency score (higher = more potent),[7],-0.567
TAGAGCAGCATCAGTCGTCATA,sensor-assay potency score (higher = more potent),[7],-0.889
TTCCTGTGCATCTGCACTCTGG,sensor-assay potency score (higher = more potent),[8],-1.21
TTCTTTTTCAGTTTCTCGGAGA,sensor-assay potency score (higher = more potent),[8],-0.31
TTAATTAGACTCATAAAGCGGG,sensor-assay potency score (higher = more potent),[7],0.186
TCCATCACTGACAATCTCCAGA,sensor-assay potency score (higher = more potent),[9],-1.21
TACACTGCAAGGAACTGACTGT,sensor-assay potency score (higher = more potent),[7],0.034
TTATCGTACCACCATTTGCTTT,sensor-assay potency score (higher = more potent),[9],-1.73
TAGTGTAAGAGAATTTCTGCAA,sensor-assay potency score (higher = more potent),[10],0.49
TTGACCAGCACTGACTGCCTTC,sensor-assay potency score (higher = more potent),[7],-0.29
TTCTTCATTACTTTTGACCAGC,sensor-assay potency score (higher = more potent),[7],-0.437
TATTTCTTGAAGTTGTTCCAGC,sensor-assay potency score (higher = more potent),[8],-0.115
TACTGCTCCATATTCTATCTTG,sensor-assay potency score (higher = more potent),[7],-0.199
TTGCTGGTTCTCTTGCTCCAGC,sensor-assay potency score (higher = more potent),[8],-0.982
TTAAACTTCGCCACTATCCCCT,sensor-assay potency score (higher = more potent),[6],0.34
TTTGTGATCAGCTTCCTTCCGT,sensor-assay potency score (higher = more potent),[8],0.395
TTTGTTGTCTGACACCTGGTGC,sensor-assay potency score (higher = more potent),[7],0.0104
TTGTGATCAGCTTCCTTCCGTT,sensor-assay potency score (higher = more potent),[8],-0.347
TTGAAGTTCTTCCACTGTCTGC,sensor-assay potency score (higher = more potent),[8],-0.043
TATAACTTCTTCCCGGACCAAA,sensor-assay potency score (higher = more potent),[9],-1.38
AAATCTATAACTTCTTCCCGGA,sensor-assay potency score (higher = more potent),[9],0.0312
TTTGTTTAGCTAAATCATCAGC,sensor-assay potency score (higher = more potent),[7],-0.527
TTTGCTGAACTCCTTATCCAAG,sensor-assay potency score (higher = more potent),[8],-1.41
TTCCTTGCTGAACTCGGCCATT,sensor-assay potency score (higher = more potent),[8],-1.52
TTTCTGTCTGCTTCGCTAGGTC,sensor-assay potency score (higher = more potent),[9],-0.0532
TTGAGTCGAAGATTATACCTTG,sensor-assay potency score (higher = more potent),[7],0.358
TATCGTACCACCATTTGCTTTT,sensor-assay potency score (higher = more potent),[9],-0.245
TTGACTGCTGTCACCTGCCAGT,sensor-assay potency score (higher = more potent),[9],-0.603
TTTATGTCGATTACACTGCAAG,sensor-assay potency score (higher = more potent),[7],-0.937
TTTGTTTAAGTCAATGTCCATG,sensor-assay potency score (higher = more potent),[9],-1.06
TAAACCTTCAAATCGCACCTGC,sensor-assay potency score (higher = more potent),[9],0.232
TTGTCCATTGGCATCATCCTGG,sensor-assay potency score (higher = more potent),[7],-0.234
TTGTCTTGTCCTTACTTCCGGA,sensor-assay potency score (higher = more potent),[9],-0.41
TTCTTGTTCAGCTTCTTGCAGG,sensor-assay potency score (higher = more potent),[6],-0.533
TTTCTTTTTCAGTTTCTCGGAG,sensor-assay potency score (higher = more potent),[8],-0.138
TTTCTCATTAAACTGCACGTTT,sensor-assay potency score (higher = more potent),[9],-0.314
TTCTTGAAGTTGTTCCAGCAGT,sensor-assay potency score (higher = more potent),[8],-0.658
TTCTCTAGCTTTATAATCTGGC,sensor-assay potency score (higher = more potent),[9],-0.406
TTCCATTGCTAGCTCATCCAGC,sensor-assay potency score (higher = more potent),[8],-0.174
ATAACGTGGCTCAGGAACTTGT,sensor-assay potency score (higher = more potent),[11],-1.13
AGAAGTAGGTCTTCGTGGCGGG,sensor-assay potency score (higher = more potent),[11],-0.804
TAACCTTTTAAGAGCTTCCTGT,sensor-assay potency score (higher = more potent),[12],-0.227
TCAACTAGCAGCATGGGTCTGA,sensor-assay potency score (higher = more potent),[12],0.908
TTGAGCAGGTCAGCTAAGGAGT,sensor-assay potency score (higher = more potent),[13],-0.763
TAGAGTGCGGTGATGCACTTGG,sensor-assay potency score (higher = more potent),[13],0.641
TCTCCTCGTAGATCAGACCAGA,sensor-assay potency score (higher = more potent),[14],-0.957
TAGACCACGTCCATGGCAGTGA,sensor-assay potency score (higher = more potent),[14],-0.363
TAATGGTCACGCGCTTGGCGTG,sensor-assay potency score (higher = more potent),[15],-1.65
TCCGTCTTAAAGTCCTGCGCGA,sensor-assay potency score (higher = more potent),[15],-1.2
TTGCACTTTGTTGCTGGCCCGC,sensor-assay potency score (higher = more potent),[16],-1.2
TCTTCAGTGATCTTCTCTCTAA,sensor-assay potency score (higher = more potent),[17],-0.905
TTTAGCTTAGCTGCTTTCTGTT,sensor-assay potency score (higher = more potent),[18],-0.377
TTGAGCAGGAACGCAGTCTTGG,sensor-assay potency score (higher = more potent),[16],-0.286
TTTAGGAGCATTGGGGTCCTTT,sensor-assay potency score (higher = more potent),[18],-0.857
TTCTTGGTTAGCCACTTCGGCC,sensor-assay potency score (higher = more potent),[19],-1.77
TTCGCTTCCACTTTTGCAGGAG,sensor-assay potency score (higher = more potent),[19],0.413
TTCTTCTTGTGCTCTTCCCGGC,sensor-assay potency score (higher = more potent),[18],-0.526
TATCTTTGGCTGACTGCTCAGA,sensor-assay potency score (higher = more potent),[18],-0.772
TAAACTCGCCTGATTGGTCAGG,sensor-assay potency score (higher = more potent),[17],-0.677
AAACACAAGACACAACATCTTT,sensor-assay potency score (higher = more potent),[16],-0.747
TTTCTTCTTGTGCTCTTCCCGG,sensor-assay potency score (higher = more potent),[18],-1.12
TCTTCTGGGAAGTAGACAGGGG,sensor-assay potency score (higher = more potent),[16],-0.217
TACCAAAAAATAAACAACCAGC,sensor-assay potency score (higher = more potent),[19],-1.01
TATAAAAACAACAGAACACAAC,sensor-assay potency score (higher = more potent),[16],-1.08
TTTGCAGACATGGTCTTCCATC,sensor-assay potency score (higher = more potent),[18],-0.617
TTTAGTTTCTTGGTTAGCCACT,sensor-assay potency score (higher = more potent),[19],-0.724
AAGATTTATCCTTCGCTGCTGC,sensor-assay potency score (higher = more potent),[19],-0.0749
TAGGGGATGACCTCCTGCCAGC,sensor-assay potency score (higher = more potent),[16],-1.69
TAGAGCTGCTTGAACTTGGTGG,sensor-assay potency score (higher = more potent),[16],0.136
TTAGCTTAGCTGCTTTCTGTTC,sensor-assay potency score (higher = more potent),[18],-0.873
TTGAACTTGGTGGCACTGGCAA,sensor-assay potency score (higher = more potent),[16],-0.865
TTCAAACTTCGACTTCTCCTTT,sensor-assay potency score (higher = more potent),[18],0.655
TTGTCTATGAAACAGATGAGGA,sensor-assay potency score (higher = more potent),[17],-0.94
TTGGTTAGCCACTTCGGCCTGT,sensor-assay potency score (higher = more potent),[19],0.684
TTAGAGTACGGAGCAATCGAAG,sensor-assay potency score (higher = more potent),[17],-1.52
TTATCCTTCGCTGCTGCCTTTT,sensor-assay potency score (higher = more potent),[19],-1.55
TTCTTCTTCTTTGAGCCTGTTG,sensor-assay potency score (higher = more potent),[18],-0.484
TCTTCTATCACCCTCTGCCTGA,sensor-assay potency score (higher = more potent),[16],-0.665
TACAGCAACTGTCGCCACCAGA,sensor-assay potency score (higher = more potent),[16],-0.902
TCATGAACTCAGCATTCTCTGC,sensor-assay potency score (higher = more potent),[16],-0.85
TTGATAAAAATATTCCTCTGGA,sensor-assay potency score (higher = more potent),[19],0.157
TTTAGCTGACAACCGCGCCGAT,sensor-assay potency score (higher = more potent),[19],-0.654
AAGTCAAACATAAACTCGCCTG,sensor-assay potency score (higher = more potent),[17],-0.837
TTGCGGTGCAGCTCTTCTGGGA,sensor-assay potency score (higher = more potent),[16],-0.856
TAAGTCTTCTTTAGTTTCTTGG,sensor-assay potency score (higher = more potent),[19],0.158
TAGGATATAAAAACTAACCCCC,sensor-assay potency score (higher = more potent),[19],-0.107
TTTAGGAACATTCAACATCAGA,sensor-assay potency score (higher = more potent),[18],-0.879
TTCTGGTTCGTTCTTCTTCTTT,sensor-assay potency score (higher = more potent),[18],-0.774
TTAGCTGACAACCGCGCCGATC,sensor-assay potency score (higher = more potent),[19],-1.18
TTGAGCTCCTCGATGCGCCGGA,sensor-assay potency score (higher = more potent),[20],0.162
TTGTCTATAGTAAACCGCTGAT,sensor-assay potency score (higher = more potent),[21],-0.619
TATCTCTTGTAATAGTCTCTTT,sensor-assay potency score (higher = more potent),[22],-0.557
TATAGGAGAATGTATCATCATC,sensor-assay potency score (higher = more potent),[23],-0.789
TTCTTTAATAGCATCATCTGAA,sensor-assay potency score (higher = more potent),[24],-0.198
TAGCTGGGTGACAATCTCCGTA,sensor-assay potency score (higher = more potent),[24],-0.584
TACACTTGTCCACCAGTCTTGT,sensor-assay potency score (higher = more potent),[25],-0.242
TTGTTCTCCTAGCATCTCCTGC,sensor-assay potency score (higher = more potent),[24],-0.927
TACTTGAGCATTATTTTCCAGT,sensor-assay potency score (higher = more potent),[26],-0.382
AACATCAGTAGCATCTACTTGA,sensor-assay potency score (higher = more potent),[26],0.641
ATATTTACACTTGTCCACCAGT,sensor-assay potency score (higher = more potent),[25],-0.684
TTGCAGAGAAAGTACTTCTTAT,sensor-assay potency score (higher = more potent),[25],-0.832
TAACAGGAAACTAAGCAGCTAT,sensor-assay potency score (higher = more potent),[24],-0.294
TTCCTTTTCACTTCTGTCCAGC,sensor-assay potency score (higher = more potent),[27],-0.59

# From the OligoGym collection
